Assay results: PubChem BioAssay (EPA / NIEHS)
Records with an inconclusive call do not appear. Activity calls are given as the source filed them. How the source made its calls, unless noted: active means hit-call score of the fitted dose curve at least 0.9, where 1 is the maximum; inactive means score below 0.9.

Columns and labels:
[1] = UKN4_HCS_LUHMES_cell_viability: Viability Assessment in the University of Konstanz (UKN) Leist Lab Neurite Outgrowth Assay in human LUHMES cells (UKN4) (AID 2284232)
Summary of the method: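 Measured in replated, 2-day-differentiated LUHMES cells treated 24 h; stained 30 min with H-33342 and calcein-AM before high-content imaging.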

[2] = UKN2_HCS_IMR90_cell_viability: Viability Assessment in the University of Konstanz (UKN) Leist Lab Neural Crest Cell Migration Assay in human induced IMR90 Pluripotent Stem Cells (UKN2) (AID 2284233);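 further: viability of neural crest cells differentiated from IMR90 iPSC measured by calcein-AM fluorescence imaging; cells exposed to compound for 24 h after a 24 h migration phase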
Summary of the method: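 cMINC format, iPSC-derived neural crest (IMR90); 24 h migration (EGF/FGF, N2-S), then 24 h toxicant. Calcein-AM/H-33342 stain 30 min; fluorescence intensity by HCS; DMSO-normalised, bidirectional fitting.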

PGR (gene 5241) [3] = molecular target: PGR (gene 5241) (UniProt P06401); assay: TOX21_PR_BLA_Followup_Agonist_ratio: Tox21 HEK293 Progesterone Receptor (PR) Agonism Beta-lactamase Follow-Up Assay, Ratio (AID 2283933; active means hit-call score of the fitted dose curve at least 0.9, where 1 is the maximum)
Summary of the method: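 Ratio-based beta-lactamase reporter signal after 16 hr compound treatment of PR-UAS-bla HEK293T cells at 37C. Substrate loading lasted 2 hr at room temperature.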

PGR (gene 5241) [4] = molecular target: PGR (gene 5241) (UniProt P06401); assay: TOX21_PR_LUC_Followup_Agonist: Tox21 HEK293 Progesterone Receptor (PR) Agonism Luciferase Follow-Up Assay (AID 2283937)
Summary of the method: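 In HEK293 cells stably expressing PR-A with a luciferase reporter, compounds were incubated 16 h at 37C, and induced luminescence was quantified with ONE-Glo, multiplexed with cell viability.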

[5] = read-out: Monokine induced gamma interferon (MIG), CXCL9 (gene 4283); assay: BSK_KF3CT_MIG: BioMAP Diversity Plus: KF3CT Assay for Monokine induced gamma interferon (MIG) Biomarker Activity (AID 2284248); settings: primary human keratinocytes with fibroblasts
Summary of the method: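 Human keratinocyte plus foreskin fibroblast primary co-culture dosed with test chemical for 24 h; MIG level measured by ELISA and fitted in the positive direction against DMSO as baseline.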

[6] = read-out: Collagen I, COL1A1 (gene 1277); assay: BSK_hDFCGF_CollagenI: BioMAP Diversity Plus: hDFCGF Assay for Collagen I Biomarker Activity (AID 2284250); settings: primary human foreskin fibroblasts
Summary of the method: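 Readout: Collagen I by ELISA after 24 h compound treatment of primary human foreskin fibroblasts. Endpoint analysed for increases relative to DMSO; total protein by SRB in parallel wells flagged cytotoxicity.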

[7] = read-out: Interferon-inducible T-cell alpha chemoattractant (ITAC), CXCL11 (gene 6373); assay: BSK_hDFCGF_ITAC: BioMAP Diversity Plus: hDFCGF Assay for Interferon-inducible T-cell alpha chemoattractant (ITAC) Biomarker Activity (AID 2284251); settings: primary human foreskin fibroblasts
Summary of the method: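 Chemical dosing of primary human foreskin fibroblast cultures preceded ELISA measurement of I-TAC at 24 h. Response was analysed in the positive direction using DMSO as baseline, while parallel SRB staining measured cytotoxicity.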

[8] = read-out: Plasminogen activator inhibitor-1 (PAI1), SERPINE1 (gene 5054); assay: BSK_KF3CT_PAI1: BioMAP Diversity Plus: KF3CT Assay for Plasminogen activator inhibitor-1 (PAI1) Biomarker Activity (AID 2284252); settings: primary human keratinocytes with fibroblasts
Summary of the method: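 In this co-culture of primary human keratinocytes and foreskin fibroblasts, PAI-1 was measured by ELISA at 24 h and fitted upward from DMSO.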

[9] = read-out: Interleukin-8 (IL8), CXCL8 (gene 3576); assay: BSK_KF3CT_IL8: BioMAP Diversity Plus: KF3CT Assay for Interleukin-8 (IL8) Biomarker Activity (AID 2284254); settings: primary human keratinocytes with fibroblasts
Summary of the method: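 Human primary keratinocyte plus foreskin fibroblast co-culture dosed with test chemicals; IL-8 measured by ELISA 24 h after dosing. Activity fitted in the positive direction relative to DMSO negative control.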

[10] = read-out: Intercellular Adhesion Molecule 1 (ICAM1), ICAM1 (gene 3383); assay: BSK_BE3C_ICAM1: BioMAP Diversity Plus: BE3C Assay for Intercellular Adhesion Molecule 1 (ICAM1) Biomarker Activity (AID 2284278); settings: primary human bronchial epithelial cells;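 further: cell-surface ICAM-1 protein level quantified by ELISA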
Summary of the method: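 hu bronchial epithelial primary cells, 24 h cpd exposure, ICAM-1 ELISA; gain-of-signal fit vs DMSO baseline.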

[11] = read-out: Interferon-inducible T-cell alpha chemoattractant (ITAC), CXCL11 (gene 6373); assay: BSK_BE3C_ITAC: BioMAP Diversity Plus: BE3C Assay for Interferon-inducible T-cell alpha chemoattractant (ITAC) Biomarker Activity (AID 2284279); settings: primary human bronchial epithelial cells
Summary of the method: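 The assay measures I-TAC levels by ELISA in human primary bronchial epithelial cell cultures 24 hours after chemical treatment. Values reflect signal increase over the DMSO baseline.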

[12] = read-out: Interleukin-8 (IL8), CXCL8 (gene 3576); assay: BSK_BE3C_IL8: BioMAP Diversity Plus: BE3C Assay for Interleukin-8 (IL8) Biomarker Activity (AID 2284280); settings: primary human bronchial epithelial cells
Summary of the method: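 Measured at 24 h after treatment, IL-8 from human primary bronchial epithelial cells is determined by ELISA, and the response is modelled as increasing relative to DMSO negative control.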

[13] = read-out: Epidermal growth factor receptor (EGFR), EGFR (gene 1956); assay: BSK_BE3C_EGFR: BioMAP Diversity Plus: BE3C Assay for Epidermal growth factor receptor (EGFR) Biomarker Activity (AID 2284281); settings: primary human bronchial epithelial cells
Summary of the method: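 Measured 24 h after dosing in primary human bronchial epithelial cultures, EGFR was read by ELISA; gain of signal over DMSO control defined activity.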

KRT18 (gene 3875) = assay: BSK_BE3C_Keratin818: BioMAP Diversity Plus: BE3C Assay for Keratin 818 Biomarker Activity (AID 2284282); settings: primary human bronchial epithelial cells
Summary of the method: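 In this multiplexed primary-cell system, bronchial epithelial cells were dosed and harvested at 24 h. Keratin 8/18 was determined by ELISA and analysed for increases over DMSO controls.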

[14] = read-out: Matrix Metallopeptidase 9 (MMP9), MMP9 (gene 4318); assay: BSK_BE3C_MMP9: BioMAP Diversity Plus: BE3C Assay for Matrix Metallopeptidase 9 (MMP9) Biomarker Activity (AID 2284283); settings: primary human bronchial epithelial cells
Summary of the method: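 Human primary bronchial epithelial cells in the BE3C system were dosed with compound for 24 h. MMP-9 was measured by ELISA, and the positive-direction response was fitted relative to DMSO as baseline. Parallel SRB staining gauged cytotoxicity.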

[15] = read-out: Plasminogen activator inhibitor-1 (PAI1), SERPINE1 (gene 5054); assay: BSK_CASM3C_PAI1: BioMAP Diversity Plus: CASM3C Assay for Plasminogen activator inhibitor-1 (PAI1) Biomarker Activity (AID 2284284); settings: primary human coronary artery smooth muscle cells;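 further: PAI-1 protein level measured by ELISA 24 h after dosing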
[16] = read-out: Monocyte Chemoattractant Protein-1 (MCP1), CCL2 (gene 6347); assay: BSK_hDFCGF_MCP1: BioMAP Diversity Plus: hDFCGF Assay for Monocyte Chemoattractant Protein-1 (MCP1) Biomarker Activity (AID 2284285); settings: primary human foreskin fibroblasts
Summary of the method: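 MCP-1 ELISA readout was taken 24 hours after dosing primary human dermal fibroblasts in the hDFCGF system, with DMSO as baseline. Parallel sulforhodamine B staining of total protein tracked overt cytotoxicity.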

[17] = read-out: Intercellular Adhesion Molecule 1 (ICAM1), ICAM1 (gene 3383); assay: BSK_hDFCGF_ICAM1: BioMAP Diversity Plus: hDFCGF Assay for Intercellular Adhesion Molecule 1 (ICAM1) Biomarker Activity (AID 2284287); settings: primary human foreskin fibroblasts
Summary of the method: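 ICAM-1 ELISA readout 24 h after dosing, DMSO as baseline, in human dermal foreskin fibroblast cultures. Cytotoxicity checked in parallel wells by SRB staining (0.1% SRB, 10% TCA fixation, 560 nm).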

[18] = read-out: TIMP metallopeptidase inhibitor 2 (TIMP2), TIMP2 (gene 7077); assay: BSK_hDFCGF_TIMP2: BioMAP Diversity Plus: hDFCGF Assay for TIMP metallopeptidase inhibitor 2 (TIMP2) Biomarker Activity (AID 2284289); settings: primary human foreskin fibroblasts
Summary of the method: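 Primary human foreskin fibroblasts in the hDFCGF system, dosed for 24 h; TIMP-2 level measured by ELISA, fitted in the positive direction against DMSO; cytotoxicity checked in parallel by sulforhodamine B total protein staining.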

[19] = read-out: Thrombomodulin, THBD (gene 7056); assay: BSK_LPS_Thrombomodulin: BioMAP Diversity Plus: LPS Assay for Thrombomodulin Biomarker Activity (AID 2284296); settings: primary human HUVEC with PBMC
Summary of the method: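 Thrombomodulin on the surface of LPS-activated endothelial/PBMC co-cultures was quantified by ELISA at 24 hours post-dosing, with DMSO as baseline. Parallel SRB total-protein staining flagged overt cytotoxicity.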

Measured: outcome

Chain of PGR (gene 5241) (P06401 whole entry, looked up): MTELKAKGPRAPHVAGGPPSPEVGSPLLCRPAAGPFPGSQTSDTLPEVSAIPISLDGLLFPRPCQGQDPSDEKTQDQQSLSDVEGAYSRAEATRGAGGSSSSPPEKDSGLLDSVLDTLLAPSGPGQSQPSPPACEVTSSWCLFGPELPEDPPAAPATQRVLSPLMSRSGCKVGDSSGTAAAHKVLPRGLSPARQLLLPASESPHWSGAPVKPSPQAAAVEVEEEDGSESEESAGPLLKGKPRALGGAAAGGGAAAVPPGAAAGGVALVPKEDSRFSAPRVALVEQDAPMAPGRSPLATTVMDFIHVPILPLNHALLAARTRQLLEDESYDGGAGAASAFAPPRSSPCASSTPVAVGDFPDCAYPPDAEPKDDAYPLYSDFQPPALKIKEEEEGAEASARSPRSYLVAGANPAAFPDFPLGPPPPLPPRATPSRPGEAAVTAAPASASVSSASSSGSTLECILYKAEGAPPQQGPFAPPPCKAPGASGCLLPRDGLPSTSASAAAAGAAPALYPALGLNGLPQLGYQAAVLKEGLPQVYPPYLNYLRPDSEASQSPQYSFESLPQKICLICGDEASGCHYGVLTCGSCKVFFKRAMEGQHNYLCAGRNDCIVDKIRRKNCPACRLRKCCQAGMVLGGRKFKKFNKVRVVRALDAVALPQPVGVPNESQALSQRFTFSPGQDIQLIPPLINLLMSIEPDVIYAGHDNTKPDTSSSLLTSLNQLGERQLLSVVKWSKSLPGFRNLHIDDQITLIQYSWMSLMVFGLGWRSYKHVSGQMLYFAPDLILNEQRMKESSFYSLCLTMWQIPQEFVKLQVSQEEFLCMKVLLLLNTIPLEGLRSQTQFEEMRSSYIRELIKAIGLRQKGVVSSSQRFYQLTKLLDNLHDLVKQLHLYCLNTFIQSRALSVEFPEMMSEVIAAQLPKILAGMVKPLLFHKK

CC1(C)[C@H](C(=O)O[C@H](C#N)c2cccc(Oc3ccccc3)c2)[C@@H]1C=C(Br)Br
inactive: [1] | [2]

N#Cc1cc(I)c(O)c(I)c1
inactive: PGR (gene 5241) [3] | PGR (gene 5241) [4]

O=[N+]([O-])O
inactive: [5] | [6] | [7] | [8] | [9] | [10] | [11] | [12] | [13] | KRT18 (gene 3875) | [14] | [15] | [16] | [17] | [18] | [19]
